Results published in PubChem BioAssay (NCI).
About 83,000 compounds went through this panel and 20% of them were active in at least one assay; those are over-represented in the sample as a whole.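 Values shown are percent growth following 48 h exposure of cells in 96-well plates to a single concentration of compound; below 10 was considered active.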 Activity calls are given as the source filed them.

Tests used:
Test in all cases: NCI-60 one-dose screen, 48 h (100 = growth as untreated, 0 = no growth, -100 = all killed)
Settings in all cases: 10 µM unless noted
[1] = test system: BT-549 breast
[2] = test system: MDA-MB-435 melanoma
[3] = test system: SW-620 colon
[4] = test system: MCF7 breast
[5] = test system: HCT-116 colon
[6] = test system: HCC-2998 colon
[7] = test system: KM12 colon

Measured: growth

COc1cc(/C=C/C(=O)/C=C/c2cc3ccc(Cl)cc3n(Cc3ccccc3)c2=O)ccc1O
active: [1] -19.2% | [2] -19.1% | [3] 3.39% | [5] -82.6% | [6] -73.8% | [7] -52.3%
inactive: [4] 26.2%

CSc1nc(-c2cccs2)c2c(N)[nH]nc2n1
inactive: [1] 96.4% | [2] 117% | [3] 119% | [4] 94.3% | [5] 92.2% | [6] 107% | [7] 48.8%

CCOC(=O)/C=C1\SC(=Nc2ccc(C#N)cc2)N(CCN2C(=O)/C(=C/C(=O)OCC)SC2=Nc2ccc(C#N)cc2)C1=O
inactive: [1] 32.5% | [2] 72.6% | [4] 24.4% | [6] 20.6% | [7] 23.2%
active: [3] 9.61% | [5] 4.59%

C1=CC2=CC=C3C=CC=C4C(c5nc6c7ccccc7c7ccccc7c6[nH]5)=CC(=C1)C2C34 (stereo unspecified)
inactive: [1] 97.3% | [2] 99.9% | [3] 98.3% | [4] 76.9% | [5] 83.3% | [6] 111% | [7] 86.5%

Nc1ccccc1NS(=O)(=O)c1ccc(Cl)cc1
inactive: [1] 101% | [2] 90.6% | [3] 99.3% | [4] 94% | [5] 97% | [6] 84.4% | [7] 100%

COC(=O)c1nc(-c2ccccc2)oc1S(=O)(=O)n1nc(-c2ccccc2)cc1N
inactive: [1] 82.2% | [2] 63.6% | [3] 10.9% | [4] 80.9% | [5] 84.8% | [6] 108% | [7] 92.2%

CCCCn1c2cc(OCc3cn(-c4ccc(Cl)cc4)nn3)ccc2c2ccnc(C)c21
inactive: [1] 61.7% | [2] 60.2% | [3] 34.2% | [4] 25.8% | [6] 43.8% | [7] 41.9%
active: [5] 8.91%

CC(=O)ON1CCCC(P(=O)(OCOC(=O)C(C)(C)C)OCOC(=O)C(C)(C)C)C1=O (stereo unspecified)
active: [1] -1.15% | [4] -1.76% | [5] 0.623% | [6] -36.8% | [7] -11.5%
inactive: [2] 27% | [3] 16.5%

COc1ccc2c(c1)/C(=C1\S/C(=N/c3nnc(C)s3)NC1=O)C(=O)N2Cc1ccc(Cl)cc1
inactive: [1] 54.6% | [2] 52.8% | [3] 49.3% | [4] 45.8% | [5] 31.7% | [6] 34.2% | [7] 28.6%

C=C(C)[C@@H]1CCC=C2CC[C@]3(C)[C@H](CC[C@@H]4[C@@]5(C)CCCNC(C)(C)[C@@H]5CC[C@]43C)[C@H]21
active: [3] -50.2% | [4] 0.921% | [5] -54.8% | [6] 5.32%
inactive: [1] 89.2% | [2] 16.8% | [7] 19.9%

O=C(CN1N=C(c2ccc(F)cc2)CCC1=O)Nc1nc2ccccc2s1
active: [1] -71.2%
inactive: [2] 99.9% | [3] 57.8% | [4] 87.4% | [5] 70.7% | [6] 95.7% | [7] 45.1%

C#C[C@@]1(O)[C@@H](CO)O[C@@H](n2cnc3c(-c4ccccc4)ncnc32)[C@@H]1O
inactive: [1] 102% | [2] 100% | [3] 111% | [4] 82.1% | [5] 99.8% | [6] 103% | [7] 106%

C=C1C(=O)O[C@H]2[C@H]1CC/C(COC(=O)Nc1nc3ccccc3[nH]1)=C\CC[C@@]1(C)O[C@@H]21
inactive: [1] 77.3% | [2] 45.8% | [3] 16.4% | [4] 20.1% | [5] 12% | [6] 102% | [7] 94.9%

N#Cc1c(-c2ccc(F)cc2)nc(N/N=C/c2cccc(O)c2)nc1N1CCOCC1
inactive: [1] 93.4% | [2] 93.4% | [3] 73.7% | [4] 72.4% | [5] 71% | [6] 95.1% | [7] 86%

C#Cc1ccccc1NC(=O)c1sc2nc3c(cc2c1N)CCCCC3
inactive: [1] 96.4% | [2] 95.1% | [3] 102% | [4] 81.5% | [5] 109% | [6] 105% | [7] 102%

COc1ccc(/C=C/C(=O)C(CC2CCC2)C(=O)/C=C/c2ccc(OC)c(OC)c2)cc1OC
active: [1] -23.5% | [2] -11.5% | [3] -26.3% | [4] 6.93% | [5] -75.8% | [6] -80.6% | [7] -33.5%

CN(C)C(CNc1oc(-c2cccc3ccccc23)nc1C#N)c1ccco1 (stereo unspecified)
inactive: [1] 91.4% | [2] 97.4% | [3] 103% | [4] 87.8% | [5] 89.3% | [6] 105% | [7] 97.4%

COc1ccc2[nH]c(-c3ccccc3)c(C=C(C#N)C#N)c2c1
inactive: [3] 25.1% | [4] 17.1% | [5] 23.5% | [6] 49.3% | [7] 18.6%
active: [1] 4.38% | [2] -55.1%

C(=C\c1cn(-c2ccccc2)nc1-c1ccccc1)/c1nnc(-c2c[nH]c3ccccc23)o1
inactive: [1] 81% | [2] 49% | [3] 45.8% | [4] 34.3% | [5] 24.7% | [6] 97.3% | [7] 37.9%

NC(=O)CN1C(=O)c2ccccc2C1=O
inactive: [1] 86.6% | [2] 106% | [3] 103% | [4] 95.3% | [5] 102% | [6] 103% | [7] 103%

CC[C@]12C=CCN3CC[C@@]4(c5ccc(OC)cc5N(C)[C@H]4[C@@](O)(C(=O)OC)[C@@H]1OC(=O)CCC(=O)O[C@H]1CC[C@H]4[C@@H]5CC[C@H]6CC(=O)CC[C@]6(C)[C@H]5CC[C@]14C)[C@@H]32
inactive: [1] 11.6% | [2] 29.4% | [3] 21.3% | [6] 41.4% | [7] 22.4%
active: [4] 9.98% | [5] 9.84%

O=S(=O)(Nc1nccs1)c1ccc(Nc2nc(-c3ccncc3)cs2)cc1
inactive: [1] 125% | [2] 112% | [3] 98.1% | [4] 94.3% | [5] 93.8% | [6] 120% | [7] 105%

CCOC(=O)c1c(C)nc2c(c1N)/C(=C/c1cccs1)C(=O)N2Cc1ccccc1
active: [4] 8.22%
inactive: [1] 73.6% | [2] 88.9% | [3] 58% | [5] 34.9% | [6] 96% | [7] 40.5%

COc1cc2c(Nc3ccc(NC(=O)Nc4ccc(Cl)c(C(F)(F)F)c4)c(Cl)c3)ncnc2cc1OCCCN1CCN(C)CC1
inactive: [1] 21.6% | [6] 20.2%
active: [2] -71.2% | [3] -85.4% | [4] -77.4% | [5] -73.2% | [7] -55.1%

CC(C)Cc1cc(CNC(=O)C2[C@H]3CN(C(=O)c4ccccc4)C[C@@H]23)nn1-c1ccccc1 (stereo partly specified)
inactive: [1] 96.1% | [2] 108% | [3] 102% | [4] 94.4% | [5] 92% | [6] 101% | [7] 101%

N#Cc1c(-c2ccc(Cl)cc2)cc(-c2cc3ccccc3o2)nc1SCC(=O)c1ccc(Cl)cc1
inactive: [1] 112% | [2] 104% | [3] 94.2% | [4] 112% | [5] 94.1% | [6] 102% | [7] 94.9%

O=C(CCl)N1CCCc2ccccc21
inactive: [1] 97.1% | [2] 91.8% | [3] 99% | [4] 92% | [5] 95.9% | [6] 96.6% | [7] 90.4%

COc1cc(-c2csc(NC(=O)Nc3cc(Cl)cc(Cl)c3)n2)cc(OC)c1OC
inactive: [1] 11.5% | [2] 27.1% | [6] 70.8% | [7] 18.5%
active: [3] -26.4% | [4] 8.04% | [5] -28.9%

COC(=O)c1cncc(C(=O)Nc2ccc(-n3cnc4ccccc43)cc2)c1
inactive: [1] 96.1% | [2] 105% | [3] 112% | [4] 84.7% | [5] 103% | [6] 116% | [7] 88.4%

Cc1nnc(/N=C2\NC(=O)/C(=C/c3ccc(N(C)C)cc3)S2)s1
active: [2] 9.37%
inactive: [1] 67.4% | [3] 66.9% | [4] 53.4% | [5] 54.6% | [6] 85.5% | [7] 46.1%

Cc1nccc2c3ccc(OCc4cn(-c5ccc(Cl)cc5)nn4)cc3n(CC(C)C)c12
inactive: [1] 28.3% | [2] 30.6% | [3] 24.4% | [4] 13% | [5] 10.8% | [6] 31.2% | [7] 19.3%

Cn1cc(-c2ccc3c(c2)ncn3-c2ccc(CC(=O)Nc3cc(C(C)(C)C)on3)cc2)cn1
inactive: [1] 31.5% | [2] 34.8% | [3] 33.7% | [4] 26.9% | [5] 16.6% | [6] 76.3% | [7] 16.3%

O=c1[nH]c2ccccc2cc1-c1nc2ccc(Cl)cc2[nH]1
inactive: [1] 43% | [2] 32.5% | [3] 42.5% | [4] 23.8% | [5] 22.2% | [6] 79.7%
active: [7] 5.1%
